Experimental data from PubChem BioAssay.
“And” between values parts separate entries of the source, which are not always exact repeats. Identical values can stand only once. The source made the active and inactive calls. Rule as the data show it: active = fold change permeability below about 0.7 or above about 1.3; inactive = in between.

Experiment: compounds altering in vitro BBB leakiness – cell-based, FITC-avidin fluorescence, HTS, primary screen (AID 1963498); also: test concentration not given here
Settings: brain endothelial barrier, actives lie on both sides

With `CN1C(=O)CCS(=O)(=O)C1c1ccc(Cl)cc1` (stereo unspecified) as the compound, how does the fold change permeability read?
The fold change permeability was 1.3 (active).

With `Cc1cc([C@@H]2CCCN2C)on1` as the compound, how does the fold change permeability read?
The fold change permeability was 1.1 (inactive).

Which fold change permeability does the source give for `Cc1c(F)cccc1[C@H]1COC(N)=N1` here?
The fold change permeability was 1 (inactive).

Which fold change permeability does the source give for `NCC(O)c1ccc(O)cc1` (stereo unspecified) here?
Its fold change permeability is 0.9 (inactive).

Which fold change permeability does the source give for `CC(C)NC(C)Cc1ccc(I)cc1` (stereo unspecified) here?
Its fold change permeability is 1.8 (active).

For `Nc1ncnc2c1ncn2[C@@H]1O[C@H](COP(=O)(O)CP(=O)(O)OP(=O)(O)O)[C@H](O)C1O` (stereo partly specified), which fold change permeability is on record?
The fold change permeability was 0.9 (inactive).

For `COc1ccccc1N1CCNCC1`, which fold change permeability is on record?
Its fold change permeability is 0.9 (inactive).

With `CC[C@@]1(O)C(=O)OCc2c1cc1n(c2=O)Cc2cc3ccccc3nc2-1` as the compound, how does the fold change permeability read?
The fold change permeability was 1.4 (active).

Which fold change permeability does the source give for `COc1ccc(OC)c(C(O)C(C)N)c1` (stereo unspecified) here?
The fold change permeability was 0.8 (inactive).

With `CN1CC[C@@]2(C)c3cc(OC(=O)Nc4ccccc4)ccc3N(C)[C@@H]12` as the compound, how does the fold change permeability read?
Its fold change permeability is 1.4 (active).

For `C[C@@H]1[C@@H]2Cc3ccc(O)cc3[C@@]1(C)CCN2CC1CC1`, which fold change permeability is on record?
Its fold change permeability is 1.3 (active).

With `CCOC(=O)c1ccc(-c2ccc(OC(=O)N(C)Cc3cccc(-c4ccncc4)c3)cc2)cc1` as the compound, how does the fold change permeability read?
Its fold change permeability is 1.2 (inactive).

For `C[N+](C)(C)CC#CCOC(=O)Nc1cccc(Cl)c1`, which fold change permeability is on record?
Its fold change permeability is 0.9 (inactive).

For `c1ccc(C2CC2)c(OCC2=NCCN2)c1`, which fold change permeability is on record?
The fold change permeability was 1 (inactive).

Which fold change permeability does the source give for `CC[C@@H](C(N)=O)N1CCCC1=O` here?
Its fold change permeability is 0.9 (inactive).

Which fold change permeability does the source give for `NNC(N)=O` here?
Its fold change permeability is 1 (inactive).

With `CN1C2CCC1CC(OC(c1ccccc1)c1ccccc1N)C2` (stereo unspecified) as the compound, how does the fold change permeability read?
Its fold change permeability is 1.1 (inactive).

With `N[C@@H]1C[C@H]1c1ccccc1` as the compound, how does the fold change permeability read?
Its fold change permeability is 0.9 (inactive).

With `CN1[C@H]2C[C@H](OC(=O)[C@H](CO)c3ccccc3)C[C@@H]1[C@@H](O)C2` as the compound, how does the fold change permeability read?
The fold change permeability was 0.8 (inactive).

For `COc1ccc(C(=O)N2CCCC2=O)cc1`, which fold change permeability is on record?
The fold change permeability was 1 (inactive).

For `N[C@@H](Cn1oc(=O)[nH]c1=O)C(=O)O`, which fold change permeability is on record?
The fold change permeability was 1.1 (inactive).

With `C=C(C)[C@H]1CN[C@H](C(=O)O)[C@H]1CC(=O)O` as the compound, how does the fold change permeability read?
The fold change permeability was 1.8 (active).

With `NC(Cc1cc(O)c(O)cc1O)C(=O)O` (stereo unspecified) as the compound, how does the fold change permeability read?
Its fold change permeability is 0.9 (inactive).

With `Clc1ccc(C(Cn2ccnc2)OCc2csc3c(Cl)cccc23)c(Cl)c1` (stereo unspecified) as the compound, how does the fold change permeability read?
The fold change permeability was 1.2 (inactive).

For `CC(C)Oc1cccnc1N(C)C1CCN(Cc2ccccc2)CC1`, which fold change permeability is on record?
Its fold change permeability is 1.5 (active).

For `CC(NC(C)(C)C)C(=O)c1cccc(Cl)c1` (stereo unspecified), which fold change permeability is on record?
The fold change permeability was 1 (inactive).

Which fold change permeability does the source give for `CCCN1CCC[C@@H](c2cccc(O)c2)C1` here?
The fold change permeability was 1 (inactive).

With `CC1=NN=C(c2ccc(N)cc2)c2cc3c(cc2C1)OCO3` as the compound, how does the fold change permeability read?
The fold change permeability was 1.1 (inactive).

With `CN[C@@H]1Cc2cccc3[nH]c(=O)n(c23)C1` as the compound, how does the fold change permeability read?
The fold change permeability was 0.8 (inactive).

Which fold change permeability does the source give for `NN=C(N)N` here?
Its fold change permeability is 1.2 (inactive) and 1 (inactive).

With `COC[C@H]1OC(=O)c2coc3c2[C@@]1(C)C1=C(C3=O)C2CCC(=O)[C@@]2(C)C[C@H]1OC(C)=O` (stereo partly specified) as the compound, how does the fold change permeability read?
Its fold change permeability is 1.7 (active).

Which fold change permeability does the source give for `CN1C[C@H](CNC(=O)OCc2ccccc2)C[C@@H]2c3cccc4c3c(cn4C)C[C@H]21` here?
Its fold change permeability is 1.4 (active).

Which fold change permeability does the source give for `C[N+]1(C)CCN(c2ccccc2)CC1` here?
Its fold change permeability is 1.2 (inactive).

For `Fc1ccc(C(OCCN2CCN(CCCc3ccccc3)CC2)c2ccc(F)cc2)cc1`, which fold change permeability is on record?
The fold change permeability was 1.6 (active).

For `N#CC(C#N)=Cc1ccc(O)c(O)c1`, which fold change permeability is on record?
Its fold change permeability is 1.2 (inactive).

Which fold change permeability does the source give for `C[N+](C)(C)CC(=O)O` here?
The fold change permeability was 1 (inactive).
